From PubChem BioAssay
“And” between values parts separate entries of the source, which are not always exact repeats. Equal entries are not always repeated. For some assays here: Entries with a potency or affinity are not part of this list. The source made the active and inactive calls.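 The calls were made as follows, unless noted: active = at least 20% inhibition of 6-phosphogluconate dehydrogenase activity; inactive = the rest.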

Assays:
[1] = blockers of polyQ-driven CASP3 activation – cell-based (AID 1583); settings: polyglutamine-induced caspase-3 activation, cell assay; stronger effect = higher value;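 tested at 10 µM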
[2] = yeast 75Q aggregation reduction – 75Q-TubU reporter (AID 1593); settings: Yeast 75Q polyglutamine aggregation reporter
[3] = restoration of touch response, mutant HTT neurons – whole organism, C. elegans mechanosensory neurons, N-terminal huntingtin (AID 1599); settings: C. elegans polyQ-huntingtin mechanosensory neurons, stronger effect = higher value
[4] = blockers of cytochrome c efflux from mitochondria – biochemical, purified mitochondria (AID 1603); settings: stronger effect = lower value;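 also: mouse liver mitochondria challenged with calcium chloride; signal normalized to the plate average as 100%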
[5] = polyglutamine aggregate formation blockers (AID 1604); settings: polyglutamine-induced protein aggregation inhibition assay; stronger effect = higher value; tested at 2.5 µM
[6] = glutamate transport activators, MN-1 cells, MN-1 cell line (AID 1612); settings: MN-1 motor neuron cells, stronger effect = higher value;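 also: tested at 1 µM final; 0% = mean of DMSO vehicle wells on each plate; positive means more glutamate uptake than control and negative means less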
[7] = GFP-Q80 aggregate reduction, neuronal-like cells, cell-based, NGF-treated PC12, GFPQ80 (AID 1614); settings: PC12 NGF-treated GFP-polyQ80 inclusion reduction;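 also: lower means fewer inclusions and 0 means no inclusions at all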
[8] = 75Q-TubH aggregate inhibition, S. cerevisiae, yeast (AID 1616); settings: S. cerevisiae 75Q-TubH polyglutamine aggregation suppression; stronger effect = higher value
[9] = compounds altering circadian rhythm period length – cell-based, LOPAC library, luminescence reporter (AID 2774; call rule not given here;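 also: values are relative to mean of DMSO wells on each plate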); settings: circadian reporter cells, at 7 µM, actives lie on both sides
[10] = P. berghei load reduction in hepatocytes – cell-based, HepG2, luciferase luminescence, HepG2 viability, primary screen (AID 624349; in the data active = parasite load remaining mostly below about 12%, no sharp cut-off; inactive = mostly above about 10%;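 also: 100% = mean of DMSO negative control wells on the same plate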); settings: P. berghei liver stage in HepG2, luciferase luminescence, concentration not given here; parasite load remaining: stronger effect = lower value; viability: measured here: HepG2 viability without parasites
[11] = tested on: Hepatitis C virus NS3 helicase; experiment: blockers of NS3h binding to ssDNA – biochemical, fluorescence polarization, LOPAC1280 library, primary screen (AID 687035; in the data active = inhibition above about 37%); settings: Purified HCV NS3 helicase, Cy5-dT15 ssDNA binding fluorescence polarization; stronger effect = higher value; concentration not given here
[12] = molecular target: 6-phosphogluconate dehydrogenase, decarboxylating (Homo sapiens) (UniProt P52209); experiment: inhibition of human phosphogluconate dehydrogenase – biochemical, recombinant enzyme, NADPH absorbance, primary screen (AID 1159550); settings: recombinant 6PGD, NADPH absorbance 341 nm; at 10 µM; stronger effect = higher value
Chain of 6-phosphogluconate dehydrogenase, decarboxylating (Homo sapiens) (P52209 whole entry, looked up): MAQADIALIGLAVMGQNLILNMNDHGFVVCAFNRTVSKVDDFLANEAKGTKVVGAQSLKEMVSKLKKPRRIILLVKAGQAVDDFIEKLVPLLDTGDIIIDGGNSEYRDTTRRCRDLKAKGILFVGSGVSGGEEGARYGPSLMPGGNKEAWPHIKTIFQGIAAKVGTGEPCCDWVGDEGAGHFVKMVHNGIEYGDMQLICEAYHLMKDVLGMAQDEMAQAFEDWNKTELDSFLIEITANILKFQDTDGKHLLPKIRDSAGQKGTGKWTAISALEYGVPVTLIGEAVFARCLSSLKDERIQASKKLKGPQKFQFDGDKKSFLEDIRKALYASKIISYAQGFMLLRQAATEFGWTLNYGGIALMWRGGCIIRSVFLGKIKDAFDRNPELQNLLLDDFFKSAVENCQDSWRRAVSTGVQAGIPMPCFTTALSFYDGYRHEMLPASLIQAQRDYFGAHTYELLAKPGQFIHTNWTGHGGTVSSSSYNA

[13] = EMT-state selective cytotoxicity in co-culture – imaging, PC-3E GFP, TEM4-18 mCherry, primary screen (AID 1345086;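 active = compounds killing one labelled cell type while sparing the other, by normalised counts and ratio limits, not self-fluorescent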;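 as to all read-outs here: cells exposed to compound for 72 h before imaging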;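 as to red/green cell ratio (normalised): normalised mesenchymal count divided by normalised epithelial count so high means epithelial killing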); settings: PC-3E GFP / TEM4-18 mCherry co-culture, imaging cell counts, at 1 µM; for red/green cell ratio (normalised): actives lie on both sides, counts scaled to control wells, 1 = unselective
[14] = blockers of cellular phospholipid synthesis – cell-based, LOPAC library, screen 4, primary screen (AID 1347384; call rule not given here); settings: animal cells, phospholipid biosynthesis inhibition screen; at 10 µM
[15] = MELAS cybrid and Rieske KO viability enhancers – cell-based, MELAS cybrids, Rieske KO mouse fibroblasts, CellTiter-Glo, primary screen (AID 1508586;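 active = mean z-score across replicates of 1.96 or higher in either the MELAS or the Rieske mutant cell line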;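 also: z relative to plate mean and SD of compound and empty wells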); settings: low glucose
[16] = molecular target: NAD(+) hydrolase SARM1 (Homo sapiens) (UniProt Q6SZW1); experiment: blocking NAD cleavage by SARM1 SAM-TIR – cell lysate, NAD-Glo luminescence (AID 1508614;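 active = compound whose remaining NAD level is above about 45 nM, limit read from the data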;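 also: higher remaining NAD means stronger inhibition of SARM1 NADase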); settings: SAM-TIR HEK293T lysate NADase, at 1 µM, stronger effect = higher value
Chain of NAD(+) hydrolase SARM1 (Homo sapiens) (Q6SZW1 whole entry, looked up, the tested form may be a part): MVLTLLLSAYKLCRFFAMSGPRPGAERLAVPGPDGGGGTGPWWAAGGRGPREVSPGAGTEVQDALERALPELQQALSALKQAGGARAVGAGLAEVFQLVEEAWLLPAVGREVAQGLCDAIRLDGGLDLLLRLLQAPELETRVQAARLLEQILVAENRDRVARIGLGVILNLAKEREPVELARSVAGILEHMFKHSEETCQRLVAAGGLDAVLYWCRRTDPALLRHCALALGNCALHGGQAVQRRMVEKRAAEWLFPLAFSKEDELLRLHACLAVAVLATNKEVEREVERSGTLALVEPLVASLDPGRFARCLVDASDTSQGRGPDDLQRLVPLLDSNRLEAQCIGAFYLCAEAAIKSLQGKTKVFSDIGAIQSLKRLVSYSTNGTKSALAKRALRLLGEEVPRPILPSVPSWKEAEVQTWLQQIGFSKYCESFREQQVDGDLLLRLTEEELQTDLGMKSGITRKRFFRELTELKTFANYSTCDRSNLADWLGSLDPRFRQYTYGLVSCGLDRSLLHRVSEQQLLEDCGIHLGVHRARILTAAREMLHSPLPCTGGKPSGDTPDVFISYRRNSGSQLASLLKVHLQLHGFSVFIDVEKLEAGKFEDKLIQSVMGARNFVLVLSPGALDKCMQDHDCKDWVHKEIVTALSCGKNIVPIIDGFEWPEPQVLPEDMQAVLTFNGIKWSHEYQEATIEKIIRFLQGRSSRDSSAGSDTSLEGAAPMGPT

[17] = molecular target: Mitogen-activated protein kinase 7 (Homo sapiens) (UniProt Q13164); experiment: Gal4-ERK5 driven luciferase induction – cell-based, HTS, primary screen (AID 1508626;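 active = luciferase signal above three times the same-plate solvent-only control wells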;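 also: luciferase driven by Gal4-ERK5 fusion binding five Gal4 sites before minimal TATA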); settings: HeLa Gal4-ERK5 transactivation, 18 h, at 5 µM, stronger effect = higher value
Chain of Mitogen-activated protein kinase 7 (Homo sapiens) (Q13164 whole entry, looked up, the tested form may be a part): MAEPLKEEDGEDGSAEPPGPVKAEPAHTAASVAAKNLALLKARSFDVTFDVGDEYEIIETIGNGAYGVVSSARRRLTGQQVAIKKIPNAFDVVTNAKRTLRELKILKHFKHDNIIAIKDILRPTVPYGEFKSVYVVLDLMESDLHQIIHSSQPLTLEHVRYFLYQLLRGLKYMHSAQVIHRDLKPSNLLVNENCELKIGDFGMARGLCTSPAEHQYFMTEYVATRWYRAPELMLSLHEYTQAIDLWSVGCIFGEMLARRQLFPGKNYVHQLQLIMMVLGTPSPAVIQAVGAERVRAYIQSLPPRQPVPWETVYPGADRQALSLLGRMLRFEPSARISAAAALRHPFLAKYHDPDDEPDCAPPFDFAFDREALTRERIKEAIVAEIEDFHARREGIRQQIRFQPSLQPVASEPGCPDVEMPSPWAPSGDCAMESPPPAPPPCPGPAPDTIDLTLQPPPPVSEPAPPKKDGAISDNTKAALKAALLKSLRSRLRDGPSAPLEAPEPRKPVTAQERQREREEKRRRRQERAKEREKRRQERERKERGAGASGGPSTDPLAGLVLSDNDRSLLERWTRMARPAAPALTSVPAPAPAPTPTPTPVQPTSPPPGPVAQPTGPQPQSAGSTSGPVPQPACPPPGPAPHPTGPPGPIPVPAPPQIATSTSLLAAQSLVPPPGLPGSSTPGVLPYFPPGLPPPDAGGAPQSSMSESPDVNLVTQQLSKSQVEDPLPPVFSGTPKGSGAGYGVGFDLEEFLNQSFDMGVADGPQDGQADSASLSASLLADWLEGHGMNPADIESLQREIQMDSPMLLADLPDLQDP

[18] = galactose survival enhancers in mitochondrial complex I cybrids – cell-based, galactose medium, ATP luminescence, primary screen (AID 1645843;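 active = z-score of at least 1.8 in each of two replicates, scored against plate mean and spread of sample wells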;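 also: positive z means more ATP and so rescue of galactose-driven cybrid death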); settings: complex I mutant cybrid cells, 72 h, stronger effect = higher value
[19] = viability loss with induced miR-34 in A549 – imaging, A549 dox-inducible miR-34, nuclei and caspase counts, primary screen (AID 1347080;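 active = compounds whose cell count with miR-34 switched on is under 0.7 times the count with it off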); settings: A549 miR-34 inducible, Hoechst nuclei count, 48 h
[20] = measured here: epithelial PC-3E GFP cell survival
[21] = measured here: mesenchymal TEM4-18 mCherry cell survival
[22] = MELAS cybrid survival, CellTiter-Glo 48 h, stronger effect = higher value
[23] = Rieske KO mouse fibroblast survival, CellTiter-Glo 72 h
[24] = stronger effect = lower value, cell number ratio, induced over uninduced
[25] = measured here: relative caspase fold change +Dox/-Dox
[26] = measured here: total cells with miR-34 induction, stronger effect = lower value
[27] = measured here: total cells without miR-34 induction

Q: For NCCc1cnc[nH]1, which inhibition [1] is on record?
A: The inhibition was -28.4%.

Q: What about the score [2] of the same compound?
A: The score was 1.16.

Q: And the rescue above control [3]?
A: Its rescue above control is -5.3.

Q: What about the cytochrome c release ratio [4] of the same compound?
A: Its cytochrome c release ratio is 0.91.

Q: And the inhibition of aggregation [5]?
A: The inhibition of aggregation was 51.2%.

Q: What about the glutamate uptake change [6] of the same compound?
A: The glutamate uptake change was -0.34%.

Q: And the inclusion score [7]?
A: The inclusion score was 2.

Q: And the aggregation suppression score [8]?
A: Its aggregation suppression score is 1.08.

Q: What about the period change [9] of the same compound?
A: Its period change is 0.14 h (inactive).

Q: And the parasite load remaining [10]?
A: Its parasite load remaining is 99.6% (inactive) and 68.2% (inactive).

Q: What about the viability [10] of the same compound?
A: Its viability is 74.2% and 99%.

Q: What about the inhibition [11] of the same compound?
A: The inhibition was -3% (inactive).

Q: And the inhibition [12]?
A: Its inhibition is 11.6% (inactive).

Q: And the red/green cell ratio (normalised) [13]?
A: Its red/green cell ratio (normalised) is 1.19 (inactive).

Q: What about the normalised cell number [13, 20] of the same compound?
A: The normalised cell number was 0.99.

Q: And the normalised cell number [13, 21]?
A: The normalised cell number was 1.18.

Q: What about the outcome [14] of the same compound?
A: Its outcome is “inactive”.

Q: And the z-score [15, 22]?
A: The z-score was 1.03 (inactive) and -0.124 (inactive) and -0.135 (inactive).

Q: What about the z-score [15, 23] of the same compound?
A: Its z-score is -0.434 and -0.222 and -0.159.

Q: What about the remaining NAD [16] of the same compound?
A: The remaining NAD was 10 nM (inactive).

Q: And the luciferase signal [17]?
A: The luciferase signal was 68 AU (inactive).

Q: What about the z-score [18] of the same compound?
A: Its z-score is 0.205 (inactive) and 0.305 (inactive) and 0.49 (inactive).

Q: What does the source list for O=c1cc(-c2ccccc2)oc2cc(O)c(O)c(O)c12?
A: parasite load remaining [10]: 140% (inactive); viability [10]: 91.4%; inhibition [12]: 4.11% (inactive); red/green cell ratio (normalised) [13]: 0.84 (inactive); normalised cell number [13, 20]: 1.08; normalised cell number [13, 21]: 0.91; fold change [19, 24]: 1.03 (inactive) and 0.801 (inactive) and 0.986 (inactive); fold change [19, 25]: 1.01 and 1.16 and 0.831; cell count [19, 26]: 5800 and 6380 and 7810; cell count [19, 27]: 5640 and 7960 and 7920; z-score [15, 22]: -0.448 (inactive); z-score [15, 23]: -1.5; luciferase signal [17]: 60 AU (inactive); z-score [18]: -0.805 (inactive)

Q: With CCC/C=C1\OC(=O)C2=C1CCC=C2 as the compound, how does the inhibition [12] read?
A: The inhibition was 3.63% (inactive).

Q: And the red/green cell ratio (normalised) [13]?
A: The red/green cell ratio (normalised) was 1.13 (inactive).

Q: What about the normalised cell number [13, 20] of the same compound?
A: Its normalised cell number is 0.83.

Q: And the normalised cell number [13, 21]?
A: The normalised cell number was 0.94.

Q: What does the source list for CCCCOc1cc(CC2CNC(=O)N2)ccc1OC (configuration not stated)?
A: period change [9]: 0.115 h (inactive); inhibition [11]: -2% (inactive); inhibition [12]: 1.84% (inactive); red/green cell ratio (normalised) [13]: 1.01 (inactive); normalised cell number [13, 20]: 1.14; normalised cell number [13, 21]: 1.15; fold change [19, 24]: 0.994 (inactive) and 1.05 (inactive) and 0.91 (inactive); fold change [19, 25]: 1.87 and 1.3 and 0.769; cell count [19, 26]: 10200 and 6130 and 8720; cell count [19, 27]: 10300 and 5830 and 9590; outcome [14]: inactive; luciferase signal [17]: 60 AU (inactive); z-score [18]: 0.26 (inactive) and -0.055 (inactive)

Q: Which results are given for C[C@]12CC[C@@H](O)C[C@H]1CCc1ccccc12?
A: inhibition [12]: -3.83% (inactive); red/green cell ratio (normalised) [13]: 1.08 (inactive); normalised cell number [13, 20]: 1.09; normalised cell number [13, 21]: 1.17

Q: For O=C1CC(c2ccccc2)Oc2ccccc21 (configuration not stated), which inhibition [12] is on record?
A: Its inhibition is 1.48% (inactive).

Q: What about the red/green cell ratio (normalised) [13] of the same compound?
A: The red/green cell ratio (normalised) was 0.93 (inactive).

Q: What about the normalised cell number [13, 20] of the same compound?
A: Its normalised cell number is 1.14.

Q: And the normalised cell number [13, 21]?
A: The normalised cell number was 1.06.

Q: Which results are given for CC(=O)NC(C(=O)O)C(C)(C)SN=O (configuration not stated)?
A: inhibition [12]: 3.72% (inactive); red/green cell ratio (normalised) [13]: 1.02 (inactive); normalised cell number [13, 20]: 1.04; normalised cell number [13, 21]: 1.06

Q: With CC(=O)/C(=C\c1ccccc1)CC(=O)O as the compound, how does the inhibition [12] read?
A: Its inhibition is 3.72% (inactive).

Q: And the red/green cell ratio (normalised) [13]?
A: The red/green cell ratio (normalised) was 0.99 (inactive).

Q: What about the normalised cell number [13, 20] of the same compound?
A: Its normalised cell number is 1.18.

Q: What about the normalised cell number [13, 21] of the same compound?
A: Its normalised cell number is 1.16.

Q: With CC(=O)c1ccc[nH]1 as the compound, how does the inhibition [12] read?
A: The inhibition was 13.8% (inactive).

Q: What about the red/green cell ratio (normalised) [13] of the same compound?
A: The red/green cell ratio (normalised) was 0.97 (inactive).

Q: What about the normalised cell number [13, 20] of the same compound?
A: The normalised cell number was 1.06.

Q: And the normalised cell number [13, 21]?
A: Its normalised cell number is 1.03.

Q: Which results are given for COc1ccc(-c2cc(=O)c3c(O)cc(O)c(-c4cc(-c5cc(=O)c6c(O)cc(O)cc6o5)ccc4OC)c3o2)cc1?
A: inhibition [12]: 10.8% (inactive); red/green cell ratio (normalised) [13]: 0.98 (inactive); normalised cell number [13, 20]: 0.79; normalised cell number [13, 21]: 0.78
